Screening data as filed in PubChem BioAssay.
697 NFkB inh = lowers PMA/ionomycin-induced NF-kB signal in 697 B cells; AID 435022; hit rate 0.33% among 330,000; 697 B-cell NF-kB luciferase reporter, 16 h; inhibition, % at 4 µM; in the data active means inhibition above about 35%
esBAF inh = SWI/SNF esBAF complex inhibition; reporter increase, % at 12.5 µM; hit rate 2% among 350,000; mouse ES cells, Bmi1-luciferase knock-in reporter, 24 h; 100% = twice the neutral-well signal; AID 602393; in the data active means activation above about 40%; inconclusive means no clear call, values can overlap the other calls;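 further: 0% = median of the plate's neutral control wells and 100% = double that signal; a rise in the Bmi1 reporter signal indicates esBAF inhibition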
SMARCA2 act = increases SMARCA2 function in MMTV reporter cells | activation, % at 9.1 µM | AID 652017 | MG213 cells, MMTV-luciferase reporter, dexamethasone, overnight | hit rate 1% among 370,000; in the data active means activation above about 7.8%;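 further: 0% = vehicle wells and 100% = reference activator wells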
Jurkat NFkB inh = inhibitors of the PMA/ionomycin-induced NF-kB reporter in Jurkat cells | PMA/ionomycin-induced NF-kB luciferase reporter, luminescence | inhibition, % at 4 µM | hit rate 0.53% among 330,000; in the data active means inhibition above about 50%
Gli-Sufu antag = antagonists of Gli-Sufu signaling | Sufu-KO-LIGHT fibroblasts, Gli luciferase reporter luminescence | inhibition, % at 5 µM | hit rate 0.74% among 340,000;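 active means inhibition above about 55%, limit read from the data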;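 further: 0% = DMSO-treated cells and 100% = wells with medium but no cells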
* hit, by the source's call; ? = inconclusive; nt = not tested or not shown. Rows were chosen to be rich in hits. Some 3.3% of all compounds tested hit in one or more screens of this group.

SMILES	697 NFkB inh	esBAF inh	SMARCA2 act	Jurkat NFkB inh	Gli-Sufu antag
CC(=O)Nc1nc2cc3c(cc2s1)OCO3	-65	57*	2	-56	-58
Cc1ccccc1NC(=O)CC(=O)Nc1ccccc1C	-18	-5	0	-4	4
CCOc1ccc(N/C=C/C(=O)c2ccc(C)cc2)c([N+](=O)[O-])c1	-115	nt	3	-117	-79
Cc1ccnc(NC(=O)CC(NC(=O)c2ccccc2Cl)c2ccccc2)c1 (stereo not drawn)	-20	52*	1	-67	-3
Cc1cccn2c(=O)c3cc(C(=O)N4CCCC(C)C4)sc3nc12 (stereo not drawn)	-16	23	-2	-41	-28
CCC(=O)N1CCCCN2[C@H](C1)[C@H](c1ccc(C#Cc3ccccc3F)cc1)[C@@H]2CO	nt	-1	nt	nt	nt
CCOc1ccccc1CNC(=O)c1cc2occc2n1C	0	-30	-1	12	-4
O=C(Nc1nc2c(s1)CCCC2)c1ccc(N2C(=O)CCC2=O)cc1	-63	44*	3	0	-29
c1ccc(Nc2ncnc3c2oc2ccccc23)cc1	-54	88*	2	-49	-31
O=C(Nc1cccnc1)c1cn(-c2ccccc2)nc1-c1cccs1	-25	58*	-1	-23	-29
Cc1ccsc1C(=O)OCC(=O)N1CCc2ccccc2C1	-71	57*	5	-91	-81
CCOC(=O)c1cnn(-c2ccccn2)c1N	-50	40	7.9*	-64	-40
CCN=C1NN=C(c2cc(C)n(Cc3ccco3)c2C)CS1	9	nt	-9	13	71*
O=C(NNC(=O)c1ccccc1O)c1cccc(Br)c1	-30	46*	3	-7	-15
CC(=O)N(C)C[C@@H]1Oc2cc(-c3ccc(F)cc3)ccc2S(=O)(=O)N([C@H](C)CO)C[C@@H]1C	nt	-5	nt	nt	nt
O=C(NCC1CCCO1)c1c(O)c2ccccc2[nH]c1=O (stereo not drawn)	-58	51*	2	-7	-22
COc1cccc(CNC(=O)[C@@H]2CCCN2C(=O)[C@H]2CCCCN2S(=O)(=O)c2ccc(OC)c(C)c2)c1	nt	nt	-5	nt	nt
CO[C@H]1CN(C)C(=O)c2cc(NC(=O)c3cccc(Oc4ccccc4)c3)ccc2OC[C@H](C)NC[C@@H]1C	nt	-1	nt	nt	nt
Cc1nc(NCc2ccc(S(N)(=O)=O)cc2)c2c(C)c(C)sc2n1	-4	1	-5	0	8
O=C(Nc1ccc2[nH]ncc2c1)c1cccc(F)c1	-22	24	4	-18	-50
Cc1ccnc(NC(=O)CNC(=O)COc2ccccc2)c1	-36	74*	3	-75	-14
O=C(NCCSc1ccccc1)c1cncc(Br)c1	-35	76*	3	-53	-72
CO[C@H]1CN(C)C(=O)c2ccc(NC(=O)c3ccccc3)cc2OC[C@H](C)N(C(C)=O)C[C@H]1C	nt	0	nt	nt	nt
Cc1noc(C)c1S(=O)(=O)N(C)C[C@H]1OCCCC[C@@H](C)Oc2ccc(NC(=O)NC3CCCCC3)cc2C(=O)N([C@@H](C)CO)C[C@@H]1C	nt	0	nt	nt	nt
COc1ccccc1N=Nc1ccc(O)c2ncccc12	-58	64*	2	-47	-2
SMILES	697 NFkB inh	esBAF inh	SMARCA2 act	Jurkat NFkB inh	Gli-Sufu antag
CC(=O)c1cccc(NC(=O)C2CCCC2)c1	-5	-11	-1	-13	12
COC(=O)c1cc(NC(=O)c2ccc(C)cc2)c(=O)oc1C	-14	45*	4	-5	-23
O=C(C[C@H]1C[C@H]2c3cc(NC(=O)Cc4ccncc4)ccc3O[C@H]2[C@H](CO)O1)NCc1ccc(-c2ccccc2)cc1	nt	-24	nt	nt	nt
COCc1cc(CN2CCCC2)c(O)c2ncccc12	-21	0	-2	18	4
COc1ccc(NC(=O)N(C)C[C@@H]2Oc3ccc(NC(=O)Nc4ccc(F)cc4)cc3C(=O)N([C@H](C)CO)C[C@H]2C)cc1	nt	3	nt	nt	nt
COc1ccc(OC(=O)N(C)C[C@@H]2OCc3cn(nn3)CCCC(=O)N([C@H](C)CO)C[C@@H]2C)cc1	nt	0	nt	nt	nt
COc1ccccc1NC(=O)N1C[C@@H](O)COC[C@H]2O[C@H](CC(=O)NCCc3ccncc3)CC[C@@H]21	nt	-1	nt	nt	nt
Cc1ccc(C(=O)Nc2sc3c(c2C(=O)NCc2ccco2)CCCC3)cc1	-108	nt	-1	-80	-10
CC(=O)Nc1ccc2nc(NC(=O)COc3ccccc3Cl)sc2c1	-17	60*	6	-10	-60
CC(=O)c1c(C)[nH]c(C(=O)OCc2cccc(C)c2)c1C	-67	54*	-3	-17	-5
COc1cccc(CN2CCN(S(=O)(=O)c3ccc(Br)cc3)CC2)c1	2	2	-1	1	7
CCC(=O)N1C[C@@H](C)[C@@H](OC)CN(C)C(=O)c2ccc(NC(=O)Nc3ccccc3)cc2OC[C@@H]1C	nt	-2	nt	nt	nt
Brc1ccc(OCCCOc2cccc3cccnc23)cc1	-7	72*	-2	-6	5
CO[C@@H](CN(C)C(=O)c1ccc2c(c1)OCO2)[C@H](C)CN([C@@H](C)CO)S(=O)(=O)c1ccc(F)cc1	nt	2	nt	nt	nt
CC(=O)c1sc(N/N=C/c2cccc(O)c2)nc1C	-45	63*	2	-59	-47
O=C1c2ccccc2C(=O)N1c1ccc(Br)c2cccnc12	4	13	0	15	-9
Cc1noc(C)c1NC(=O)Nc1cccc2c1O[C@@H](CN(C)C(=O)NC(C)C)[C@H](C)CN([C@@H](C)CO)C2=O	nt	-1	nt	nt	nt
COc1cc2sc3ccc(-c4ccc5[nH]ccc5c4)cc3c(=O)c2cc1OC	-63	51*	5	-87	-51
O=C(NCCOC(=O)c1ccccc1)c1ccccc1	5	2	-2	-4	0
CC(=O)Nc1ccccc1C(=O)C(=O)Nc1ccc(F)c(Cl)c1	-2	56*	8	-16	-37
CCCNC(=O)Nc1ccc2c(c1)C(=O)N(C)[C@H]1CC[C@@H](CC(=O)NCCCN(C)C)O[C@H]1CO2	nt	1	nt	nt	nt
Clc1ccc(-n2nnc(-c3cccnc3Cl)n2)cn1	-27	52*	4	-41	-68
O=C(Cc1cccs1)Nc1ccccc1	2	35	0	-11	-3
C[C@H]1CN([C@@H](C)CO)C(=O)Cc2cc(NS(=O)(=O)c3ccc(Cl)cc3)ccc2O[C@H]1CN(C)C	nt	2	nt	nt	nt
Cc1ccc(/C=C/C(=O)Nc2ccc(N(C)C)cc2)o1	-25	52*	2	-40	-36
SMILES	697 NFkB inh	esBAF inh	SMARCA2 act	Jurkat NFkB inh	Gli-Sufu antag
O=C(NNC(=O)c1ccccc1O)c1ccc(Br)cc1	-40	31	5	-18	-22
CCCC(=O)Nc1nc2ccc(C(=O)OCC)cc2s1	-77	65*	2	-51	-69
C[C@@H]1CN([C@H](C)CO)S(=O)(=O)c2ccc(-c3cncnc3)cc2O[C@@H]1CN(C)Cc1cccnc1	nt	-3	nt	nt	nt
CCc1ccc(C(=O)Nc2cc3c(cc2Cl)OCCCO3)cc1	-145	69*	7	-101	6
C[C@H]1CN([C@@H](C)CO)C(=O)c2cc(C#CC3CCCC3)cnc2O[C@@H]1CN(C)C(=O)C1CC1	nt	0	nt	nt	nt
O=C(NCc1ccccn1)c1cc(-c2ccccc2)nc2ccccc12	4	nt	0	-6	8
